# Test results from publication PMC7862700, “An all-to-all approach to the identification of sequence-specific readers for epigenetic DNA modifications on cytosine”.
# Columns and labels:
# Assay in all cases: DAPPL (digital affinity profiling via proximity ligation, sequencing); 10 mM Tris-HCl pH 7.5, 50 mM NaCl, 1 mM DTT, 4% glycerol, room temperature, 30 min; GST-TFs on glutathione beads, 16-mer random dsDNA library, 0.1% formaldehyde crosslink after washing; high values mean tight binding
# FEV = target: T1, FEV (Homo sapiens, UniProt Q99581 1-238); settings: protein: recombinant; tags: N-terminal GST; dsDNA, one strand shown
# T1 sequence: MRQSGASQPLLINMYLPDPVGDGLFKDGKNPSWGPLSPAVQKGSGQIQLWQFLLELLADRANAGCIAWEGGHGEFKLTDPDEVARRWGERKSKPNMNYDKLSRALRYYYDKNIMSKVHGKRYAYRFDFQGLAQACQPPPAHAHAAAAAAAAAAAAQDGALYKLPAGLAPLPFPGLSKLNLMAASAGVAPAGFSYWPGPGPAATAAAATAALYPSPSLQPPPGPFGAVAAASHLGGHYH
# How it was run: (§1)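 Human transcription factors fused to GST were expressed in yeast, captured on glutathione beads, given DNA barcodes and pooled with a GST-only negative control. Pools were incubated with 200 nmole of a 16-mer random double-stranded DNA library in Tris/NaCl/DTT/glycerol buffer at room temperature for 30 min. They were then washed, crosslinked with 0.1% formaldehyde, proximity-ligated (BsaI/T4 ligase, 1 h, 37 °C), PCR-amplified and sequenced on an Illumina NextSeq500. Binding signal is each 6-mer's read frequency for a factor divided by its frequency for the GST control.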
# ETV5 = ETV5 (Homo sapiens, UniProt P41161 1-510); settings: protein: recombinant; tags: N-terminal GST; dsDNA, one strand shown
# How it was run: as §1
# HSF1 = HSF1 (Homo sapiens, UniProt Q00613 1-529); settings: protein: recombinant; tags: N-terminal GST; chain copies: 3; dsDNA, one strand shown
# How it was run: as §1
# SPIC = target: T2, SPIC (Homo sapiens, UniProt Q8N5J4 1-248); settings: protein: recombinant; tags: N-terminal GST; dsDNA, one strand shown
# T2 sequence: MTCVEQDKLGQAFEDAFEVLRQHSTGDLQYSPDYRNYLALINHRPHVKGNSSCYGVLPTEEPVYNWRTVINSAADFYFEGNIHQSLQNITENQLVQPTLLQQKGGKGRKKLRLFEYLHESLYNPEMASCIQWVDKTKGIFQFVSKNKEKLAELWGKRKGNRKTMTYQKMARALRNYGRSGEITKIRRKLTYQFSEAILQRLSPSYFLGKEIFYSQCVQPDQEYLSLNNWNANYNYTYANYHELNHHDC
# How it was run: as §1
# ELF4 = ELF4 (Homo sapiens, UniProt Q99607 1-663); settings: protein: recombinant; tags: N-terminal GST; dsDNA, one strand shown
# How it was run: as §1
# ELK4 = target: T3, ELK4 (Homo sapiens, UniProt P28324-2 1-405); settings: protein: recombinant; tags: N-terminal GST; dsDNA, one strand shown
# T3 sequence: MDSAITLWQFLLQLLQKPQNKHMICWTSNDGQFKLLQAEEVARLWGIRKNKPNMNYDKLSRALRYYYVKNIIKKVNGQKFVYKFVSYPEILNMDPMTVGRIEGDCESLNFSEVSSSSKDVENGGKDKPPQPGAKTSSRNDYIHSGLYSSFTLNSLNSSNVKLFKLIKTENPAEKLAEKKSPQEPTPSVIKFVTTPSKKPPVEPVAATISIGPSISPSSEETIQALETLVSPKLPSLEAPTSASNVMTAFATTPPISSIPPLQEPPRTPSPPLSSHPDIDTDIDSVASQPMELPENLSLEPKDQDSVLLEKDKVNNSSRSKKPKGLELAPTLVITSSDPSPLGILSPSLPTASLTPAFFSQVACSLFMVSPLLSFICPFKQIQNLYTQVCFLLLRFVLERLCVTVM
# How it was run: as §1
# ETV2 = target: T4, ETV2 (Homo sapiens, UniProt O00321 1-342); settings: protein: recombinant; tags: N-terminal GST; dsDNA, one strand shown
# T4 sequence: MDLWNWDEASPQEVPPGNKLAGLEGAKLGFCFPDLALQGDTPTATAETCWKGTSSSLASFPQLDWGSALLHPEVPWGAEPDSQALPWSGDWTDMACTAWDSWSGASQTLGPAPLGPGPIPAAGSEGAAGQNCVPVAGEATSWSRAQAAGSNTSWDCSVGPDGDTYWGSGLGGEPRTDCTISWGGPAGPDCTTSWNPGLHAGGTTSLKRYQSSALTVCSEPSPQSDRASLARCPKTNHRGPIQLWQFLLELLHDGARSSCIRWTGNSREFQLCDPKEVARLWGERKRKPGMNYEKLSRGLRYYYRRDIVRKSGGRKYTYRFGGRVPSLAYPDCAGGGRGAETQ
# How it was run: as §1
# ELF3 = target: T5, ELF3 (Homo sapiens, UniProt P78545 1-371); settings: protein: recombinant; tags: N-terminal GST; dsDNA, one strand shown
# T5 sequence: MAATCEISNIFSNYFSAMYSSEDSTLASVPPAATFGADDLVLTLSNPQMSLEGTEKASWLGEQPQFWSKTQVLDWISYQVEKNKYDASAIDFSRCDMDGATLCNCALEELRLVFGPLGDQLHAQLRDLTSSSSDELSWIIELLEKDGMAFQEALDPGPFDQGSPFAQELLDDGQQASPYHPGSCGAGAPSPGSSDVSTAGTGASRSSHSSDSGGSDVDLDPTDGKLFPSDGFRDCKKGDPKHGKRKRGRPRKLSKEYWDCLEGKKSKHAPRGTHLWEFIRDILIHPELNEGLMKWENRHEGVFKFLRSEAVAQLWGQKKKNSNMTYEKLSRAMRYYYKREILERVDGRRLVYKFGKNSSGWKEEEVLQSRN
# How it was run: as §1
# CRX = CRX (Homo sapiens, UniProt O43186 1-299); settings: protein: recombinant; tags: N-terminal GST; dsDNA, one strand shown
# How it was run: as §1
# ETV1 = ETV1 (Homo sapiens, UniProt P50549 1-477); settings: protein: recombinant; tags: N-terminal GST; dsDNA, one strand shown
# How it was run: as §1
# ERF = target: T6, ERF (Homo sapiens, UniProt P50548 1-548); settings: protein: recombinant; tags: N-terminal GST; dsDNA, one strand shown
# T6 sequence: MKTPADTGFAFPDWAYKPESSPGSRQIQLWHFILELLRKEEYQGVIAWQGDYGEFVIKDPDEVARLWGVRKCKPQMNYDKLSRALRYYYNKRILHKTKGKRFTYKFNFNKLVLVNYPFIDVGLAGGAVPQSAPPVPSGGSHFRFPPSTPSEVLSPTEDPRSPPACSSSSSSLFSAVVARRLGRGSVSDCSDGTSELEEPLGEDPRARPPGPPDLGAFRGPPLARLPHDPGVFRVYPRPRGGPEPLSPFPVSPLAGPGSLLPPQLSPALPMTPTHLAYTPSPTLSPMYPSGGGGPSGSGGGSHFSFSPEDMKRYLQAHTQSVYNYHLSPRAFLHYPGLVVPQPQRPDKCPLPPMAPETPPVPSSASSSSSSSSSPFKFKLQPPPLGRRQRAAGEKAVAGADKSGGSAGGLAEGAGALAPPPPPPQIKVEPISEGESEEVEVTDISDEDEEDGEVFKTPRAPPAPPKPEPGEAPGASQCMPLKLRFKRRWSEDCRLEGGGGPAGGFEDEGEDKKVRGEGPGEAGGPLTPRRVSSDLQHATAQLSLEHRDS
# How it was run: as §1
# ETV3L = target: T7, ETV3L (Homo sapiens, UniProt Q6ZN32 1-361); settings: protein: recombinant; tags: N-terminal GST; dsDNA, one strand shown
# T7 sequence: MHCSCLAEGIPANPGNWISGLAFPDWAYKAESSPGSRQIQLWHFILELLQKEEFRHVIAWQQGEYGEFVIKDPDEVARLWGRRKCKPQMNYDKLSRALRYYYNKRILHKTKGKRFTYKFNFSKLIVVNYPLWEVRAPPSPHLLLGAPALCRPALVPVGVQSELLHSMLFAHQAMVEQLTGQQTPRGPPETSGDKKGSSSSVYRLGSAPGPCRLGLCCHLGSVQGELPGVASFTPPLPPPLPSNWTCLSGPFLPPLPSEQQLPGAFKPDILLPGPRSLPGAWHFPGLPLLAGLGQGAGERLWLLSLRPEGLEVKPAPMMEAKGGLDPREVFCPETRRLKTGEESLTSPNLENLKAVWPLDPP
# How it was run: as §1
# ETS2 = target: T8, ETS2 (Homo sapiens, UniProt P15036 1-469); settings: protein: recombinant; tags: N-terminal GST; dsDNA, one strand shown
# T8 sequence: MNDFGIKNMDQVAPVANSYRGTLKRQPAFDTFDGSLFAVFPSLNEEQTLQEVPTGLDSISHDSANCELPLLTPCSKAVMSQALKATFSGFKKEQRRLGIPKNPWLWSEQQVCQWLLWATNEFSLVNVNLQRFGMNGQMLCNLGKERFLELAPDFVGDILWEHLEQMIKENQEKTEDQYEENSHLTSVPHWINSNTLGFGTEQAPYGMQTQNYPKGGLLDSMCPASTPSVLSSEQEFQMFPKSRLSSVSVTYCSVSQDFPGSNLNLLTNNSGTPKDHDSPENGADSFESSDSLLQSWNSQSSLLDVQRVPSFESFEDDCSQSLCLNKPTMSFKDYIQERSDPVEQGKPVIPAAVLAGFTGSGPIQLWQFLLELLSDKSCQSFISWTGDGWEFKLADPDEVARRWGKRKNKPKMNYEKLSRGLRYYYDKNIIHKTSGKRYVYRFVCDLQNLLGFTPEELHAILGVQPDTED
# How it was run: as §1
# SPDEF = target: T9, SPDEF (Homo sapiens, UniProt O95238 1-335); settings: protein: recombinant; tags: N-terminal GST; dsDNA, one strand shown
# T9 sequence: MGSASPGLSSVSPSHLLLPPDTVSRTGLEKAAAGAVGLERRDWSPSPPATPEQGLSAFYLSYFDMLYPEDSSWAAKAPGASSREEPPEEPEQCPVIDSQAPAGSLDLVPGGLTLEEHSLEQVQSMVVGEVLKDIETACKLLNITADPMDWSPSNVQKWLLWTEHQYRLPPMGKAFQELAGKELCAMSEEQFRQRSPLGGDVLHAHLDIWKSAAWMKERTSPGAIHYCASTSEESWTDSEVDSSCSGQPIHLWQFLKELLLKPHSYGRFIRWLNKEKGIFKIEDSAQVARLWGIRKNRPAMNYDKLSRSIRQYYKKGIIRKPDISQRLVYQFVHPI
# How it was run: as §1
# ETV7 = target: T10, ETV7 (Homo sapiens, UniProt Q9Y603 1-341); settings: protein: recombinant; tags: N-terminal GST; dsDNA, one strand shown
# T10 sequence: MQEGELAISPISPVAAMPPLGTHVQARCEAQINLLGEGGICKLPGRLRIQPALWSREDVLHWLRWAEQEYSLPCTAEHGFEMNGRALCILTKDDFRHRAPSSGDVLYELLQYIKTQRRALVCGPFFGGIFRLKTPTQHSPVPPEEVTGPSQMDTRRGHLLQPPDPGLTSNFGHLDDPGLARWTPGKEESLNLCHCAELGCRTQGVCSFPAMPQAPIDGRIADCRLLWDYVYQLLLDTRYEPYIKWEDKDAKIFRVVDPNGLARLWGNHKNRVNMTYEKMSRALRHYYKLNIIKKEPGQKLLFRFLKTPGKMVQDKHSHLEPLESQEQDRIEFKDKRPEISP
# How it was run: as §1
# ELF5 = target: T11, ELF5 (Homo sapiens, UniProt Q9UKW6-2 1-255); settings: protein: recombinant; tags: N-terminal GST; dsDNA, one strand shown
# T11 sequence: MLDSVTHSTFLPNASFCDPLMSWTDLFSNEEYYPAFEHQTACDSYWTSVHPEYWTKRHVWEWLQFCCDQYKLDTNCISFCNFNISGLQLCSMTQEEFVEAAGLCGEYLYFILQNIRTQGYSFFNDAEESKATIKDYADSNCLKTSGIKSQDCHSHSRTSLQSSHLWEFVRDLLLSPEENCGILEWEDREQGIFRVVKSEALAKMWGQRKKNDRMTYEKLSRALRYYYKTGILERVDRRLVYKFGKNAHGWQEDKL
# How it was run: as §1
# ETV3 = target: T12, ETV3 (Homo sapiens, UniProt P41162-2 1-143); settings: protein: recombinant; tags: N-terminal GST; dsDNA, one strand shown
# T12 sequence: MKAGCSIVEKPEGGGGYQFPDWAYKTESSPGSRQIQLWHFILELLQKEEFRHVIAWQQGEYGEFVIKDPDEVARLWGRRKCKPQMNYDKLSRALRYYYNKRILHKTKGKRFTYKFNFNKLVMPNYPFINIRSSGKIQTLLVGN
# How it was run: as §1
# ETV6 = ETV6 (Homo sapiens, UniProt P41212 1-452); settings: protein: recombinant; tags: N-terminal GST; dsDNA, one strand shown
# How it was run: as §1
# CRX, sequence (O43186 whole entry): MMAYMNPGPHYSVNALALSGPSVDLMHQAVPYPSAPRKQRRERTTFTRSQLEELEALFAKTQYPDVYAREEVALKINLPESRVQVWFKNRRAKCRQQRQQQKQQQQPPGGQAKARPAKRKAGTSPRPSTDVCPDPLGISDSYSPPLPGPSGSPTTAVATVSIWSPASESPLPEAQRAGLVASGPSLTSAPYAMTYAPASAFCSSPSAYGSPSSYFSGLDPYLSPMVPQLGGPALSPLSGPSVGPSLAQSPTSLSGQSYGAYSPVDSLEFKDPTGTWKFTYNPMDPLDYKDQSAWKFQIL
# ELF4, sequence (Q99607 whole entry): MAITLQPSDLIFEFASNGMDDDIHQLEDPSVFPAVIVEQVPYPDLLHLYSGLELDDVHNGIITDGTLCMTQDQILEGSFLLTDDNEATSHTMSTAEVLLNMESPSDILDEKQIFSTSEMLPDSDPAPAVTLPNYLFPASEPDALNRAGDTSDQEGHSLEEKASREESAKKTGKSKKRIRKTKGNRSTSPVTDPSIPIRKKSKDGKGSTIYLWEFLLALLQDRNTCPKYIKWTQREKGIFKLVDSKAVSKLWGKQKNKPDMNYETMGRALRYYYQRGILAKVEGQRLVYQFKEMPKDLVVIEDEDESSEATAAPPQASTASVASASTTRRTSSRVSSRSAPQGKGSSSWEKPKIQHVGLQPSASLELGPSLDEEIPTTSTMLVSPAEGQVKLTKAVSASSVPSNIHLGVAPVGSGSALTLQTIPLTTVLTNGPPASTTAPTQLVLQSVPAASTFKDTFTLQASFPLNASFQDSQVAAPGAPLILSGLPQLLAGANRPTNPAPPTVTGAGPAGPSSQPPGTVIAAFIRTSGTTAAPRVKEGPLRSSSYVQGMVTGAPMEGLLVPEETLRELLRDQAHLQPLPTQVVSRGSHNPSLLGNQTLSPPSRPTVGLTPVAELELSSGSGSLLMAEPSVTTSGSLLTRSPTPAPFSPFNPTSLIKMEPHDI
# ETV5, sequence (P41161 whole entry): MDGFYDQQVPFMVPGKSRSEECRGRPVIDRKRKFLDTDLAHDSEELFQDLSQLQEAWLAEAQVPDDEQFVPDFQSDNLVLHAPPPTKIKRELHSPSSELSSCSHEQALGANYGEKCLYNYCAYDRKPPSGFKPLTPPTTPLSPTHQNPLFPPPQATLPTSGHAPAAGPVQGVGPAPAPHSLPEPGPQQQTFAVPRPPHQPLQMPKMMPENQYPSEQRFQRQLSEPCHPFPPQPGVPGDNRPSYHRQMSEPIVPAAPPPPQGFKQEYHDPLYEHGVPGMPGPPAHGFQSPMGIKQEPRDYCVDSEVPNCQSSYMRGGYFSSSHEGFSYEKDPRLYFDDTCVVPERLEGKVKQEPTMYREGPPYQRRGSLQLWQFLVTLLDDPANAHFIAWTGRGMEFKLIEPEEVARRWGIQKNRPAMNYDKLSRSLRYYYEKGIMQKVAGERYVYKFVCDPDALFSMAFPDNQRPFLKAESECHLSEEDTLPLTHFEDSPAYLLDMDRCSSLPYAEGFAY
# ETV1, sequence (P50549 whole entry): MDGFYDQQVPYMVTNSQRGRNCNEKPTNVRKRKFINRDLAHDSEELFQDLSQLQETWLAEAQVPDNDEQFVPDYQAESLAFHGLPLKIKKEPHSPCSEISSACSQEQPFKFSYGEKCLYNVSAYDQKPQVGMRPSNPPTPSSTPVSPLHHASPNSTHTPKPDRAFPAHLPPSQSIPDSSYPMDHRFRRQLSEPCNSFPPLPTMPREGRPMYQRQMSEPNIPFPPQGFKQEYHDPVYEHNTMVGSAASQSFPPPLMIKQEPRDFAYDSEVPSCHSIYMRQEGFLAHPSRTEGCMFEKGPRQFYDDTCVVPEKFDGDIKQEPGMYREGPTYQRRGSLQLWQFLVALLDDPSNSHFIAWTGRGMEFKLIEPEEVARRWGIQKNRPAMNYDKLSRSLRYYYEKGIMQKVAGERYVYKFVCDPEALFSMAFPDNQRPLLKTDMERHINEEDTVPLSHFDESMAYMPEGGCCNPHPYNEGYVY
# ETV6, sequence (P41212 whole entry): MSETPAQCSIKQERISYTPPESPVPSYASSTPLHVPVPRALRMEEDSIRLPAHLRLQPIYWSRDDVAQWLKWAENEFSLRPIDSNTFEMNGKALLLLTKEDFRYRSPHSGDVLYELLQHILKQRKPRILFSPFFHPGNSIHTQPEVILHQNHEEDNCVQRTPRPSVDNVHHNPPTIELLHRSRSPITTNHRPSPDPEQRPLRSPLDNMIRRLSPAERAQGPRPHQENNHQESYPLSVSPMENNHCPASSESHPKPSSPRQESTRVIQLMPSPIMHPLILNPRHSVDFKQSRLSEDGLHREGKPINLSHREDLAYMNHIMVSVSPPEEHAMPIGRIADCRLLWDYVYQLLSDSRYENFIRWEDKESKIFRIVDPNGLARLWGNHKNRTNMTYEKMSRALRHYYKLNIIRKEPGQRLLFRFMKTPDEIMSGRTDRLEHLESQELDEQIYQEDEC
# HSF1, sequence (Q00613 whole entry): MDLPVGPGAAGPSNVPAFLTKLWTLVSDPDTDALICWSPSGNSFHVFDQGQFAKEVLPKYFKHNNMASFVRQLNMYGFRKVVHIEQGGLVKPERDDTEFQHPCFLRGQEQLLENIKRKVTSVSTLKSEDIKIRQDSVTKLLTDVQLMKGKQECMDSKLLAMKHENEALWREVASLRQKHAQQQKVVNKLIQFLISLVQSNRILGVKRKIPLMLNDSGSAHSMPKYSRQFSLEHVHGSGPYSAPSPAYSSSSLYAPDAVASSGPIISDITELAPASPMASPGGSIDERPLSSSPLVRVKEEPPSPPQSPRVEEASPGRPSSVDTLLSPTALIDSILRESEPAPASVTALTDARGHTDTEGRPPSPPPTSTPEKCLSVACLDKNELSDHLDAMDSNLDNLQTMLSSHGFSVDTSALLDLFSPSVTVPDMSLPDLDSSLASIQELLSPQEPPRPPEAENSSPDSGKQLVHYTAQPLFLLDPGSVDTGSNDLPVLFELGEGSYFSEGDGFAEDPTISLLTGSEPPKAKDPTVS
sequence,measurement,setting,value
CCCCCT,binding signal,FEV,"1.18 fold enrichment (6-mer frequency, TF over GST control)"
same,binding signal,ETV5,"1.29 fold enrichment (6-mer frequency, TF over GST control)"
same,binding signal,HSF1,"1.02 fold enrichment (6-mer frequency, TF over GST control)"
same,binding signal,SPIC,"1.31 fold enrichment (6-mer frequency, TF over GST control)"
same,binding signal,ELF4,"1.35 fold enrichment (6-mer frequency, TF over GST control)"
same,binding signal,ELK4,"1.58 fold enrichment (6-mer frequency, TF over GST control)"
same,binding signal,ETV2,"1.17 fold enrichment (6-mer frequency, TF over GST control)"
same,binding signal,ELF3,"1.39 fold enrichment (6-mer frequency, TF over GST control)"
same,binding signal,CRX,"1.07 fold enrichment (6-mer frequency, TF over GST control)"
same,binding signal,ETV1,"1.2 fold enrichment (6-mer frequency, TF over GST control)"
same,binding signal,ERF,"1.38 fold enrichment (6-mer frequency, TF over GST control)"
same,binding signal,ETV3L,"1.23 fold enrichment (6-mer frequency, TF over GST control)"
same,binding signal,ETS2,"1.14 fold enrichment (6-mer frequency, TF over GST control)"
same,binding signal,SPDEF,"1.05 fold enrichment (6-mer frequency, TF over GST control)"
same,binding signal,ETV7,"1.17 fold enrichment (6-mer frequency, TF over GST control)"
same,binding signal,ELF5,"1.37 fold enrichment (6-mer frequency, TF over GST control)"
same,binding signal,ETV3,"1.27 fold enrichment (6-mer frequency, TF over GST control)"
same,binding signal,ETV6,"1.15 fold enrichment (6-mer frequency, TF over GST control)"
